# Measurements reported in PubChem BioAssay (NCATS).
# Unmarked numbers belong to inactive results. Results filed as inconclusive are left out. A call without a number means that no potency is given here. The source made the active and inactive calls. Calls come from the whole dose curve; as a rule, active = well fitted curve in the direction sought with a large enough effect; inconclusive = small, poorly fitted or top-dose-only effect, or another doubt; inactive = no such curve, though single readings can be large; an effect the other way counts as inactive or inconclusive.
# Experiments:
# [1] = target: Glutathione peroxidase 1 (Homo sapiens) (UniProt P07203); test: Primary qHTS Assay for Inhibitors of Recombinant Selenoprotein Glutathione Peroxidase 1 (GPX1) (AID 1845191); note: nearly all actives have a fitted effect of over 65% in size
# Sequence of Glutathione peroxidase 1 (Homo sapiens) (P07203 whole entry, looked up): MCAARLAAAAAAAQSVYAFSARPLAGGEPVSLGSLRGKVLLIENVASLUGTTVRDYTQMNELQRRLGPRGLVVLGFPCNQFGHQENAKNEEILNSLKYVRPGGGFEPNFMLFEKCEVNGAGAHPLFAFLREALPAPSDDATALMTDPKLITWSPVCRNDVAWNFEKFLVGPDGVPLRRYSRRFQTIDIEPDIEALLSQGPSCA
# Procedure, shortened: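 NADPH consumption tracked by fluorescence at 340/450 nm between t=0 and t=15 min, room temperature. Final mix: 10 nM GPX1, 100 nM glutathione reductase, 1 mM GSH, 0.5 mM NADPH, 0.5 mM cumene hydroperoxide, 0.01% BSA; 30 min compound–enzyme preincubation.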
# [2] = target: Phospholipid hydroperoxide glutathione peroxidase GPX4 (Homo sapiens) (UniProt P36969); test: Primary qHTS Assay for Inhibitors of Recombinant Selenoprotein Glutathione Peroxidase 4 (GPX4) (AID 1845192); note: nearly all actives have a fitted effect of over 65% in size; for activity change, negative = inhibition: series mostly up to about 50 µM
# Sequence of Phospholipid hydroperoxide glutathione peroxidase GPX4 (Homo sapiens) (P36969 whole entry, looked up): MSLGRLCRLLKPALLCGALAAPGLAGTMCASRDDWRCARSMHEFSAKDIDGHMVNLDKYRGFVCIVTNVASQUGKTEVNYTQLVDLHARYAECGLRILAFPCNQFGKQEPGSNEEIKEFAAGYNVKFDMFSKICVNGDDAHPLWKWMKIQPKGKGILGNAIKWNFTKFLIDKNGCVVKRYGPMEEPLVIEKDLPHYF
# Procedure, shortened: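 NADPH consumption followed by fluorescence at 340/450 nm, t=0 and after 15 min at room temperature. Reaction started with cumene hydroperoxide (0.5 mM final) after 30 min compound–GPX4 preincubation; final 200 nM GPX4, 100 nM GR, 1 mM GSH, 0.5 mM NADPH.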
# [3] = target: Luciferin 4-monooxygenase (Photinus pyralis) (UniProt P08659); test: Primary firefly luciferase (FLuc) qHTS assay for identification of artifact compounds. (AID 1845220); note: nearly all actives have a fitted effect of over 60% in size; for activity change, negative = inhibition: series mostly up to about 54 µM
# Procedure, shortened: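 Cell-free, 1536-well qHTS. Buffer pH 7.6 with 0.01% Tween-20 and 0.05% BSA; 10 uM D-luciferin, 10 uM ATP; 10 nM P. pyralis luciferase; luminescence after 5 min.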
# [4] = Primary fluorescence-based thiol-reactive (MSTI) qHTS assay for identification of artifact compounds. (AID 1845221); note: nearly all actives have a fitted effect of over 65% in size; note: potency is the fitted concentration of half-maximal effect;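 for activity change, negative = thiol reactive: series mostly up to about 54 µM; thiol-reactive compounds lower the probe fluorescence signal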
# Procedure, shortened: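 One-hour, room-temperature, dark incubation of compound with 4 uM MSTI in PBS (pH 7.4, 2% DMSO) precedes a fluorescence read at 525 nm excitation, 598 nm emission; Hill-equation fitting yields concentration-response values.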
# [5] = tested on: Nanoluciferase (engineered Oplophorus gracilirostris luciferase); test: Primary Nanoluciferase (NLuc) qHTS assay for identification of artifact compounds. (AID 1845222); note: series mostly up to about 54 µM
# Procedure, shortened: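 Compounds are pinned into diluted (1:55) conditioned medium of NLuc-expressing S16 cells and held 15 min at room temperature protected from light. Nano-Glo substrate follows, and luminescence is read 5 min later.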
# [6] = Primary redox qHTS assay for identification of artifact compounds. (AID 1845223)
# Procedure, shortened: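 Redox-cycling detection via DTT (250 uM final) oxidation coupled to Amplex Red (25 uM)/HRP (250 mU/mL) in HBSS. 15 min preincubation plus 30 min after DTT, room temperature. Ex/Em 525/598 nm; 4-parameter Hill fit against DMSO and 10 uM DA3003.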
compound,measurement,setting,value
C=C1CCC2C(C)(C)CC(O)CC2(C)C1CCC(C)CCOC(=O)CCC(=O)O (centres undefined),Potency,[1],inactive
same,Potency,[2],inactive
same,Potency,[3],inactive
same,Potency,[4],inactive
same,Potency,[5],inactive
C=C[C@]1(C)C[C@@H](OC(=O)CSC2C[C@H]3CC[C@@H](C2)N3C)[C@]2(C)[C@H](C)CC[C@]3(CCC(=O)[C@H]32)[C@@H](C)[C@@H]1O (some centres undefined),Potency,[1],inactive
same,Potency,[2],inactive
same,Potency,[3],inactive
same,Potency,[4],inactive
same,Potency,[5],inactive
CC1=CCC2C(C)(C)CCCC2(C)C1CC12OC1C(O)C(CO)=CC2O (centres undefined),Potency,[1],inactive
same,Potency,[2],inactive
same,Potency,[3],inactive
same,Potency,[4],inactive
same,Potency,[5],inactive
C=C(CC/C=C(\C)C(=O)O)C1(O)CC=C(C)CC1 (centres undefined),Potency,[1],inactive
same,Potency,[2],inactive
same,Potency,[3],inactive
same,Potency,[4],inactive
same,Potency,[5],inactive
C=C(C(=O)O)[C@@H]1CC[C@@]2(C)CC[C@@H](O)C(=C)C2C1 (some centres undefined),Potency,[1],inactive
same,Potency,[2],inactive
same,Potency,[3],inactive
same,Potency,[4],23.8 µM (active)
same,Potency,[5],inactive
CC1CC2(O)OC(=O)C3=C2C(CCC3)[C@@]12C[C@@H](c1ccoc1)OC2=O (some centres undefined),Potency,[1],inactive
same,Potency,[2],inactive
same,Potency,[3],inactive
same,Potency,[4],4.65 µM (active)
same,Potency,[5],inactive
OCC(O)C(c1c[nH]c2ccccc12)c1c[nH]c2ccccc12 (centres undefined),Potency,[1],inactive
same,Potency,[2],inactive
same,Potency,[3],inactive
same,Potency,[4],6.7 µM (active)
same,Potency,[5],inactive
CC(C)(C)NS(=O)(=O)c1ccc(-c2ccc3[nH]nc(N)c3c2)cc1,Potency,[1],inactive
same,Potency,[2],inactive
same,Potency,[3],inactive
same,Potency,[4],7.52 µM (active)
same,Potency,[5],inactive
CC(=O)O[C@@H]1[C@H](O[C@@H]2OC[C@](O)(CO)[C@H]2O)[C@@H](O[C@@H]2O[C@@H](C)[C@H](O)[C@@H](O[C@@H]3O[C@H](CO)[C@@H](O)[C@H](O)[C@H]3O)[C@H]2O)[C@H](OC(=O)[C@]23CCC(C)(C)C[C@H]2C2=CCC4[C@@]5(C)C[C@H](O)[C@H](O[C@@H]6O[C@H](C(=O)O)[C@@H](O)[C@H](O)[C@H]6O)[C@@](C)(C(=O)O)C5CC[C@@]4(C)[C@]2(C)CC3)O[C@@H]1C (some centres undefined),Potency,[1],inactive
same,Potency,[2],inactive
same,outcome,[3],inactive [at 11.6 µM]
same,"activity change, negative = thiol reactive",[4],238% [at 11.5 µM]
same,"activity, negative = inhibition",[5],0% [at 11.6 µM]
NC(=O)c1ccc(F)c2c1C[C@@H](N(C1CCC1)C1CCC1)CO2,Potency,[1],inactive
same,Potency,[2],inactive
same,Potency,[3],inactive
same,Potency,[4],inactive
same,Potency,[5],inactive
CC1CC(=O)C2=C(O1)OC1(C)CCC3C(C)(C)C4OC4C(=O)C3(C)C1C2 (centres undefined),Potency,[1],inactive
same,Potency,[2],inactive
same,Potency,[3],inactive
same,Potency,[4],16.5 µM (active)
same,Potency,[5],inactive
COc1cn(-c2ccc(-n3cccn3)cc2F)nc(-c2ccnn2-c2ccccc2)c1=O,Potency,[1],inactive
same,Potency,[2],inactive
same,Potency,[3],inactive
same,Potency,[4],inactive
same,Potency,[5],inactive
C[C@@H]1O[C@@H](O[C@H]2[C@H](O)[C@@H](O)[C@H](OC(=O)[C@]34CCC(C)(C)C[C@H]3C3=CCC5[C@@]6(C)CC[C@H](O[C@@H]7O[C@H](C(=O)O)[C@@H](O)[C@H](O)[C@H]7O)C(C)(C)C6CC[C@@]5(C)[C@]3(C)CC4)O[C@@H]2CO)[C@H](O)[C@H](O)[C@H]1O (some centres undefined),Potency,[1],inactive
same,Potency,[2],inactive
same,"activity change, negative = inhibition",[3],-16.1% [at 11.6 µM]
same,"activity change, negative = thiol reactive",[4],74.8% [at 11.5 µM]
same,"activity, negative = inhibition",[5],-3.67% [at 11.6 µM]
CCc1cc(CC[C@]2(C3CCCC3)CC(O)=C(Cc3nc4nc(C)cc(C)n4n3)C(=O)O2)cc(CC)n1,Potency,[1],inactive
same,Potency,[2],inactive
same,Potency,[3],inactive
same,Potency,[4],inactive
same,Potency,[5],inactive
C=C1CC[C@@H]2[C@](C)(CO)[C@H](O[C@@H]3O[C@H](CO)[C@@H](O)[C@H](O)[C@H]3O)CC[C@@]2(C)[C@@H]1C/C=C1/C(=O)OC[C@H]1O,Potency,[1],inactive
same,Potency,[2],inactive
same,Potency,[3],inactive
same,Potency,[4],6.53 µM (active)
same,Potency,[5],inactive
C[C@H]1CC[C@@]2(OC1)O[C@H]1CC3C4CC[C@H]5C[C@@H](O[C@@H]6O[C@H](CO)[C@H](O[C@@H]7O[C@H](CO)[C@@H](O)[C@H](O[C@@H]8OC[C@@H](O)[C@H](O)[C@H]8O)[C@H]7O[C@@H]7O[C@H](CO)[C@@H](O)[C@H](O)[C@H]7O)[C@H](O)[C@H]6O)[C@H](O)C[C@]5(C)C4=CC(=O)[C@]3(C)[C@H]1[C@@H]2C (some centres undefined),Potency,[1],inactive
same,Potency,[2],inactive
same,"activity change, negative = inhibition",[3],4.7% [at 11.6 µM]
same,"activity change, negative = thiol reactive",[4],203% [at 11.5 µM]
same,"activity, negative = inhibition",[5],0% [at 11.6 µM]
O=C(/C=C/N1C[C@@H]2C[C@@H]1CN2c1ccccn1)c1ccccc1O,Potency,[1],inactive
same,Potency,[2],inactive
same,Potency,[3],inactive
same,Potency,[4],inactive
same,Potency,[5],inactive
CC(C/C=C/C(C)(C)O)C1CCC(C)(O)C(O)C1 (centres undefined),Potency,[1],inactive
same,Potency,[2],inactive
same,Potency,[3],inactive
same,Potency,[4],inactive
same,Potency,[5],inactive
C=C1CC[C@]2(C(=O)O[C@@H]3O[C@H](CO)[C@@H](O)[C@H](O)[C@H]3O)CC[C@]3(C)C(=CCC4[C@@]5(C)C[C@H](O)[C@@H](O[C@@H]6O[C@H](C(=O)O)[C@@H](O)[C@H](O)[C@H]6O)[C@](C)(C=O)C5CC[C@]43C)C2C1 (some centres undefined),Potency,[1],inactive
same,Potency,[2],inactive
same,outcome,[3],inactive [at 11.6 µM]
same,"activity change, negative = thiol reactive",[4],113% [at 11.5 µM]
same,"activity, negative = inhibition",[5],1.82% [at 11.6 µM]
Cc1cc(CO)c(O)c(C(=O)CC2CC(=O)NC(=O)C2)c1,Potency,[1],inactive
same,Potency,[2],inactive
same,Potency,[3],inactive
same,Potency,[4],inactive
same,Potency,[5],inactive
same,Potency,[6],inactive
C[C@@H]1O[C@@H](OC2C(CO)OC(OCC3OC(OC(=O)[C@]45CCC(C)(C)CC4C4=CCC6[C@@]7(C)CC[C@@H](O)[C@](C)(C(=O)O)C7CC[C@@]6(C)[C@]4(C)CC5)C(O)C(O)C3O)C(O)C2O)[C@H](O)[C@H](O)[C@H]1O (some centres undefined),Potency,[1],inactive
same,Potency,[2],inactive
same,"activity change, negative = inhibition",[3],-1.59% [at 11.6 µM]
same,"activity change, negative = thiol reactive",[4],268% [at 11.5 µM]
same,"activity, negative = inhibition",[5],3.23% [at 11.6 µM]
same,redox activity (% of DA3003),[6],10.6% [at 11.5 µM]
N#Cc1cccc(-c2c[nH]c3ncnc(N4CCOCC4)c23)c1,Potency,[1],inactive
same,Potency,[2],inactive
same,Potency,[3],inactive
same,Potency,[4],inactive
same,Potency,[5],inactive
same,Potency,[6],inactive
COc1cc(C(C)=O)ccc1O[C@@H]1O[C@H](CO[C@@H]2OC[C@@H](O)[C@H](O)[C@H]2O)[C@@H](O)[C@H](O)[C@H]1O,Potency,[1],inactive
same,Potency,[2],inactive
same,Potency,[3],inactive
same,Potency,[4],inactive
same,Potency,[5],inactive
same,Potency,[6],inactive
